Source: PubChem BioAssay (National Center for Advancing Translational Sciences (NCATS))
A selection: hits, their analogues and other compounds. The true share with any hit is near 2.4%.
Pol beta inh: qHTS Assay for Inhibitors of DNA Polymerase Beta; P06746; Pol beta primer extension/strand displacement, fluorescence kinetic; Potency, µM (titrated, usually from 114 µM), for inactives: top-dose activity change, negative = inhibition, usual class: inhibitors; 340,000 compounds, 1.3% hits; AID 485314, 2010; also: % is scaled to controls: 0 for no effect and ±100 for the full control effect
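10 nM enzyme + cpd, 15 min RT; start with substrate 50 nM final; read 0 min and after 10 min RT. Corrected, normalized data; 4-parameter Hill curve fit.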
Pol iota inh: qHTS for Inhibitors of Polymerase Iota. Pol iota fluorescent replication assay, 10 min. Potency, µM (doses to about 115 µM), without a hit: top-dose activity, negative = inhibition, hits mostly inhibitors. 390,000 compounds, 1% hits
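Fluorescent replication assay read twice, at 0 min and 10 min after adding 50 nM (final) substrate. Enzyme (10 nM) and compounds were first incubated 15 min at room temperature; enzyme-free buffer wells were negative controls.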
Pol eta inh: qHTS for Inhibitors of Polymerase Eta; DNA polymerase eta (Homo sapiens), Q9Y253; recombinant Pol eta, fluorescent DNA replication assay; Potency, µM (series often up to 114 µM), for inactives: at the highest dose activity change, negative = inhibition, hits mostly inhibitors; 390,000 compounds, 1.2% hits; AID 588591, 2011; also: % is scaled to controls: 0 for no effect and ±100 for the full control effect
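Pol eta (10 nM) was preincubated with compounds for 15 min at room temperature, after which fluorescent replication substrate (50 nM final) was added to start the reaction. Fluorescence was read kinetically at 0 and 10 min.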
Pol kappa inh: qHTS for Inhibitors of Polymerase Kappa. DNA polymerase kappa (Homo sapiens), Q9UBT6. purified Pol kappa, fluorescent DNA synthesis assay, 10 min. Potency, µM (titrated, usually from 107 µM), inactives show at the top dose activity, negative = inhibition, most hits filed as inhibitors. 400,000 compounds, 0.53% hits; also: % is scaled to controls: 0 for no effect and ±100 for the full control effect
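Readout: fluorescence, taken kinetically at 0 and 10 min. Conditions: 10 nM Pol kappa, 15 min RT compound preincubation, 50 nM substrate final. Controls: enzyme-free buffer wells.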
WRN inhibitor: qHTS for Inhibitors of WRN Helicase; 360,000 compounds, 0.46% hits; WRN helicase unwinding, fluorescent forked duplex, kinetic; Potency, µM (top dose mostly 114 µM), for the others: at the highest dose activity change, negative = inhibition, most hits filed as inhibitors; Bifunctional 3'-5' exonuclease/ATP-dependent helicase WRN (Homo sapiens), Q14191; also: % is scaled to controls: 0 for no effect and ±100 for the full control effect; nearly all actives have a fitted effect of over 55% in size
Target sequence (Q14191 whole entry, looked up): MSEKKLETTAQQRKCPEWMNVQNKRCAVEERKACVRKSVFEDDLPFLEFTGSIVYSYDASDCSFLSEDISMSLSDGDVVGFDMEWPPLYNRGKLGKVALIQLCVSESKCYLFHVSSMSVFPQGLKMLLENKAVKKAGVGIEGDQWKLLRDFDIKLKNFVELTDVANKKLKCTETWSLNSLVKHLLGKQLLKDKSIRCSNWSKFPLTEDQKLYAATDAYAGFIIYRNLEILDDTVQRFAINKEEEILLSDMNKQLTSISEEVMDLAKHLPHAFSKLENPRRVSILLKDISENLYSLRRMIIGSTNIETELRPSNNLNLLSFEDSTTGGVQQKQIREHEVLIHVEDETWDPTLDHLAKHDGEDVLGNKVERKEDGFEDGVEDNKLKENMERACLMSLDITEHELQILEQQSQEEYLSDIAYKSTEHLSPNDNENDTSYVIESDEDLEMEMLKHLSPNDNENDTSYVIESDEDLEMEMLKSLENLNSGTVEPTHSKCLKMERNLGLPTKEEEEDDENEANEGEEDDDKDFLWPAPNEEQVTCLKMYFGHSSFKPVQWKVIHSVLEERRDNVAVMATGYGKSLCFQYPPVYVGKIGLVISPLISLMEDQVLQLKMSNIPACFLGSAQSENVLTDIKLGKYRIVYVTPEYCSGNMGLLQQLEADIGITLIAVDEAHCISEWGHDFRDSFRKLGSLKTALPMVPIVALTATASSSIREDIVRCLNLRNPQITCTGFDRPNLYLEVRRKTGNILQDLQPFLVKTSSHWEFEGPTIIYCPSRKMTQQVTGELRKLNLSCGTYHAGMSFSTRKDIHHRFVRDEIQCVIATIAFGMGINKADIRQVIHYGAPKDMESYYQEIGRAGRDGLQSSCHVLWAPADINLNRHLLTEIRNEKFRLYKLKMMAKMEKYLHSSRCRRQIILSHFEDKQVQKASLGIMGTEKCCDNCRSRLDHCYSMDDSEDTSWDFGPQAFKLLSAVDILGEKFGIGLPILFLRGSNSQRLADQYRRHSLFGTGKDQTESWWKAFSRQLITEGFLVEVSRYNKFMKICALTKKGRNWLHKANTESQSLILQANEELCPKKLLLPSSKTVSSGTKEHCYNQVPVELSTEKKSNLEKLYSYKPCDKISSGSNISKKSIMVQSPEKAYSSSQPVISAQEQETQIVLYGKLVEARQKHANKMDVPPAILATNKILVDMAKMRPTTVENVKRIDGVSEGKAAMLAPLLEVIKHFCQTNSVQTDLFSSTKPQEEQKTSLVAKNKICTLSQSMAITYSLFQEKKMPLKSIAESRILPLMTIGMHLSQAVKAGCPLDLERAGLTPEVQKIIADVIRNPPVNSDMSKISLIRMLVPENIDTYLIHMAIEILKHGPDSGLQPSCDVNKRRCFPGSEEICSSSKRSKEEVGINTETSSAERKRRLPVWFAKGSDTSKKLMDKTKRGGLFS
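Primary qHTS, 1536-well format. 20 nM WRN + compound, 15 min RT; start with 100 nM forked fluorophore/quencher duplex, 2 mM ATP (final); kinetic read ex 525/em 598 nm.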
FEN1 inh: qHTS Assay for the Inhibitors of Human Flap endonuclease 1 (FEN1); Recombinant FEN1 flap cleavage, fluorescence, 15 min; Potency, µM (top dose mostly 114 µM), for inactives: at the top dose activity change, negative = inhibition, usual class: inhibitors; 390,000 compounds, 0.35% hits; also: % is scaled to controls: 0 for no effect and ±100 for the full control effect; nearly all actives have a fitted effect of over 65% in size
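Steps: FEN1 (10 nM) dispensed; compound added by pin tool; 15 min at room temperature; substrate added to 50 nM final; reads at 0 min and 15 min; data normalized and fitted (four-parameter Hill).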
An asterisk follows results filed as active; ? = inconclusive; · = no result given; ! = not active in a repeat; [ ] = remark or other dose. Calls follow the shape of the dose curve; as a rule, active = well fitted curve in the direction sought with a large enough effect; inconclusive = small, poorly fitted or top-dose-only effect, or another doubt; inactive = no such curve, though single readings can be large; an effect the other way counts as inactive or inconclusive. Potency is read from the fitted curve at half-maximal effect.

SMILES | Pol beta inh | Pol iota inh | Pol eta inh | Pol kappa inh | WRN inhibitor | FEN1 inh
O=C(CSc1nnc(Nc2ccccc2F)s1)NCc1ccco1 | 39.8µM* | ? | 14.1µM* | ? | ? | -8.0%
O=C(Nc1ccncc1)c1cc2ccccc2cc1O | · | 7.94µM* | -11.6% | -1.0% | -19.2% | 3.2%
Cc1cc(C)cc(NC(=O)Cc2ccc(S(=O)(=O)N3CCCC3)s2)c1 | · | -16.2% | 1.4% | -23.5% | -32.1% | -10.0%
COc1cccc(-c2nc(SCC(=O)Nc3nc(-c4ccccc4)c(C)s3)[nH]c(=O)c2C#N)c1 | ? | ? | 79.4µM* | -9.0% | -34.4% | 0.4%
O=c1cc(-c2ccccc2)oc2ccc(O)cc12 | -19.8% | 7.8% | -11.7% | -3.0% | 3.3% | ?
CN(C)c1ccc(Cn2ccc3ccccc32)cc1 | · | -6.9% | · | 0.5% | · | ?
Clc1ccc(/C=C\c2nccc3c2[nH]c2ccccc23)cc1 | 28.7% | 95.2% | -24.3% | 0.9% | 6.2% | 8.8%
C[C@H]1O[C@@H](n2cnc3c(N)ncnc32)C[C@@H]1OP(=O)(O)OP(=O)(O)OP(=O)(O)O | · | · | · | 15.8%[60.1 µM] | · | ·
COc1ccc(/C=N/NC(=O)CCC(=O)Nc2ccccc2)cc1OC | ? | ? | -2.2% | -29.8% | 0.3% | 4.6%
COc1ccc(C(=O)COC(=O)CN2CC(=O)Oc3ccccc32)cc1Br | ? | 25.1µM* | -9.7% | -6.6% | 7.1% | 3.8%
CCCOc1ccc(/C=c2\sc3nc(-c4ccco4)nn3c2=O)cc1OCC | ? | 22.4µM* | ? | ? | ? | 1.7%
O=C(Nc1nnc(C2CCCCC2)s1)C1CCN(C(=O)c2ccco2)CC1 | · | 23.6% | · | -18.7% | · | 12.6%
CC(OC(=O)c1ccccn1)C(=O)Nc1ccc2c(c1)OCCO2 (configuration not stated) | · | 11.3% | -2.3% | 5.8% | 4.3% | -9.0%
O=[N+]([O-])c1ccc(/C=C/c2cc(Cl)nc3ccccc23)cc1 | · | 4.5% | · | -0.3% | · | 3.2%
CCC(=O)Nc1cccc(C(=O)/C=C/c2cc(Br)ccc2OC)c1 | 2.9% | 56.2µM* | ? | -8.3% | -8.7%[11.6 µM] | -20.3%
Cc1ccc(Cn2c(SCC(=O)NCc3ccco3)nc3ccsc3c2=O)cc1 | -20.8% | 100µM* | 5.8% | -23.8% | -3.1% | -3.8%
O=C(N/C=C/c1ccco1)Nc1cccc(Cl)c1 | -15.1% | ? | ? | -41.8% | 0.2%[11.6 µM] | 8.0%
O=C(CNS(=O)(=O)c1c(Cl)cccc1Cl)OCC(=O)c1ccc[nH]1 | ? | 15.8µM* | 44.7µM* | ? | -4.1%[11.6 µM] | -22.4%
C(#Cc1ccccc1)C[N+]1(CC#Cc2ccccc2)CCCC1 | 46.7% | 23.9% | 0.8% | -0.2% | 1.2% | 1.1%
COCCn1c(=O)c(-c2cccs2)nc2cnc(N(C)C)nc21 | · | · | · | 1.3%[60.1 µM] | · | ·
CCN(CC)c1ccc(/C=C2\C=Cc3ccccc32)cc1 | · | 17.6% | · | -6.7% | · | -22.0%
O=C(O[C@@H]1OC2COC(=O)c3cc(O)c(O)c(O)c3-c3c(cc(O)c(O)c3O)C(=O)O[C@@H]([C@H]1O)[C@@H]2O)c1cc(O)c(O)c(O)c1 | 0.159µM* | ? | -98.6% | -98.8% | ? | 0.708µM*
CCOc1ccc(S(=O)(=O)NCc2cccnc2)cc1NC(=O)c1ccccc1 | · | 16.6% | -18.0% | 5.0% | 0.1% | -2.6%
Cc1ccc(S(=O)(=O)/N=C2\C=C(Nc3cccc(C(=O)O)c3)C(=O)c3ccccc32)c(C)c1 | ? | 5.01µM* | 22.4µM* | -16.6% | ? | 70.8µM*
O=C(COC(=O)c1ccc(NS(=O)(=O)c2cccs2)cc1)NCc1ccco1 | ? | 8.91µM* | 3.98µM* | 31.6µM* | 44.7µM* | 44.7µM*
SMILES | Pol beta inh | Pol iota inh | Pol eta inh | Pol kappa inh | WRN inhibitor | FEN1 inh
Cc1ccc2oc(-c3ccc(NC(=O)COc4ccccc4)cc3O)nc2c1 | · | 89.1µM* | · | -8.0% | · | 6.7%
CC1CC(C)CN(C(=O)c2cccc(S(=O)(=O)Nc3cc(C(F)(F)F)ccc3Cl)c2)C1 (configuration not stated) | 56.2µM* | 14.4% | -27.7% | -20.8% | -35.5% | -31.6%
Cc1ccc(CNC(=O)c2ccc(Cn3nc(C)c(Cl)c3C)o2)cc1 | 50.1µM* | ? | ? | -17.4% | -33.5% | 4.5%
COC(=O)c1c(NC(=O)C2CC=CCC2C(=O)O)sc(C(N)=O)c1C (configuration not stated) | 2.8% | 14.1µM* | ? | -17.1% | ? | -0.4%
CCC(=O)Nc1cccc(NC(C)=O)c1 | 22.4µM* | · | · | · | · | ·
CC(=O)Nc1ccccc1C(F)(F)F | 3.0% | 22.4% | -12.1% | -12.0% | 5.4% | -1.9%
O=C1C[C@H](c2ccccc2)Oc2cc(O)cc(O)c21 | · | · | · | -3.2%[19.4 µM] | · | ·
O=C(c1cc2ncc(Br)cn2n1)N1CCN(C(=O)c2ccco2)CC1 | ? | ? | 12.6µM* | -13.8% | ? | 10.8%
Cn1c(=O)c2[nH]c(NCCCN3CCOCC3)nc2n(C)c1=O | 89.1µM* | 4.9% | 2.0% | -3.8% | -2.0% | 1.5%
Oc1ccc(/C=C/c2cc(O)cc(O)c2)cc1 | ? | ? | -3.2%[57.1 µM] | 14.1µM*! | -12.8% | -15.6%
O=C(N/N=C/c1ccc(O)c(O)c1)c1ccc(CSc2cccc3cccnc23)cc1 | 3.16µM* | ? | 3.55µM* | ? | ? | ?
Cc1ccc(NC(=O)CSc2nc3nccnc3c(=O)n2CCc2c[nH]c3ccccc23)cc1 | 3.4% | -5.1% | 1.3% | -12.5% | · | 12.6%
Cc1c(Cl)cccc1NC(=O)Cn1nnc(C(=O)NCc2cccs2)c1N | ? | 89.1µM* | 79.4µM* | -26.0% | ? | 3.2%
O=C1OCC2OC(O)C(O)C(O)C2OC(=O)c2cc(O)c(O)c(O)c2-c2c(O)c(O)c3oc(=O)c4c(c(O)c(O)c5oc(=O)c2c3c54)-c2c1cc(O)c(O)c2O (configuration not stated) | 0.159µM* | · | · | · | · | ·
O=C(c1ccco1)N1CCC2(CCCN(c3ccncc3)C2)CC1 | · | · | · | 3.4%[60.1 µM] | · | ·
